Only a selection was taken, and hits are over-represented in it overall.
VCAM1 pot: TNF alpha stimulated VCAM1 expression potentiation. HUVEC TNFa-stimulated VCAM-1 immunofluorescence, high-content imaging; scaled per plate to unstimulated/TNFa-only wells. activation, % at 2 µM. actives 0.19% (n = 93,000). AID 808;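 active means activation above the screen mean plus 3 SD, with well images confirming the hit on visual review, cut at about 28% in these data, passing the limit was not always enough; inconclusive means activation above that limit but images do not confirm it; inactive means activation not above that limit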;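 further: signal is the number of cytoplasmic VCAM-1 stained grains per positive cell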
VCAM1 pot conf: enhancers of VCAM1 induction in HUVEC – imaging, triplicate retest, confirmation | shares compounds with VCAM1 pot | HUVEC TNFa-stimulated VCAM-1 immunofluorescence imaging | activation, % at 2 µM | 230 tested, under 10 active;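 active means activation above 30% in triplicate retests at 2 µM, then confirmed by visual review of the well images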
Of the large screens only hits and unclear results are named; the others gave an inactive call (follow-up assays come after a bar, where shown).

COc1ccc(CSc2nc3ccccc3[nH]2)cc1	none
CCc1ccc(Nc2oc(C)cc(=O)c2C(C)=O)cc1	none
COc1cccc(NC(=O)CSc2nc(N)cc(N)n2)c1	none
Cc1cccc(C2CC(c3ccc(Br)cc3)Nc3nc(N)nn32)c1 (stereo not drawn)	none
Cn1c(Cc2ccccc2)nnc1SCC(=O)Nc1ccc2c(c1)OCO2	none
Cc1cc(NCCN(C)C)n2nc(-c3cccs3)cc2n1	VCAM1 pot 41 | VCAM1 pot conf inactive
COCCNC(=O)CSc1nc2ccccc2c(=O)n1CCCC(=O)NCc1ccccc1	none
CCOc1ccc2nc(SCC(=O)NC(=O)NCc3ccco3)[nH]c2c1	none
CC(C(=O)NCC1CCCO1)N(C(=O)c1snc(C(N)=O)c1N)c1ccccc1 (stereo not drawn)	VCAM1 pot 40 | VCAM1 pot conf inactive
CC1(C(=O)CSc2nc3ccccc3s2)CCC(=O)O1 (stereo not drawn)	none
CCCc1[nH]nc2c1C(c1ccc(OC)c(CSC3=NCCS3)c1)C(C#N)=C(N)O2 (stereo not drawn)	none
Cc1ccc(Sc2ncccc2COC(=O)Nc2ccccc2)cc1	none
Cc1ccc(-c2nnn(CC(=O)N(Cc3ccco3)C(C(=O)NC3CCCC3)c3cccs3)n2)o1 (stereo not drawn)	none
Cn1c(SCC(=O)CC(=O)Nc2ccccc2)nnc1-c1ccc(O)cc1	none
O=C(CC(c1ccccc1)c1ccccc1)NCC1CCCO1 (stereo not drawn)	none
O=C(c1ccc(-n2cnnn2)cc1)N1CCCCC1	none
CCOC(=O)c1nc2cc3n(c(C)c-2c1C)C(C)C(CC)=C3C (stereo not drawn)	none
O=C(CCN1CCc2ccccc21)c1ccc2c(c1)OCCO2	VCAM1 pot 67 | VCAM1 pot conf inactive
CCOc1ccc(-c2nnn(CC(=O)c3ccc4c(c3)OCCO4)n2)cc1	VCAM1 pot 84.5 | VCAM1 pot conf inactive
O=C(CSc1nnnn1-c1ccc2c(c1)OCO2)NCc1ccccc1	none
CC(C)[C@H](NC(=O)Nc1ccccc1F)C(=O)O	none
CCOc1ccc(-c2nnn(CC(=O)NCc3ccc4c(c3)OCO4)n2)cc1	none
CCCCCC1CC(CC(C)C(=O)Nc2nncs2)C(=O)O1 (stereo not drawn)	none

Source: PubChem BioAssay (Columbia University Molecular Screening Center)
